The results in this text go back to PubChem BioAssay (NCI).

Molecules are shown by their SMILES. Compounds without any hit were thinned out: in the full panel of roughly 83,000, 20% have a hit.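 The endpoint reported here, percent growth, reads 100 for growth as untreated, 0 for no net growth and -100 for all cells dead.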 A number with no mark means an inactive call. Activity calls are given as the source filed them. How the source made its calls: active means growth percent below 10; inactive means the rest.

In the assay the test system is MDA-MB-468 breast. Kind of assay: NCI-60 one-dose screen, 48 h (100 = growth as untreated, 0 = no growth, -100 = all killed). Particulars: 10 µM unless noted.
With `COc1ccc(C(=O)Nc2nc(-c3ccc(Cl)cc3)cs2)cc1`, the growth was 95.9%.
Take `CCNCc1ccc(O)c2ncccc12`: the growth is 54.6%.
In the case of `Oc1c(I)cc(I)cc1CNCCN(Cc1ccccn1)Cc1ccccn1`, the growth is -61.2% (active).
For `CC(=O)O[C@@H]1CC2C(C)(C)CCCC2(C)C2=C1C(=O)C(C(C)C)=CC2=O` (stereo partly specified) the value was -35.6% (active).
With `O=C(CN1C(=O)S/C(=C\C(Cl)=C\c2ccccc2)C1=O)NCCc1ccc(O)cc1`, the growth was 17.3%.
For `O=S(=O)(O)C(C(I)I)S(=O)(=O)O` the value was 95.9%.
For `CNC(=O)c1c(NC(=O)c2ccc(C(C)C)cc2)sc2c1CCC(=O)C2` the value was -28.4% (active); for `CCC/C=C/C=C/C(=O)N[C@@H](Cc1cc(F)cc(F)c1)C(=O)N[C@@H]1C(=O)N2CCC[C@H]2C(=O)N2CCCC[C@H]2C(=O)N[C@@H](C)C(=O)N2C[C@H](C)C[C@H]2C(=O)O[C@H]1C`, -0.457% (active); for `Cn1cc(-c2cc3ncnc(Nc4ccc(CC(=O)Nc5nc(C(C)(C)C)cs5)cc4)c3s2)cn1`, 31.2%.
For `COc1ccc(/C=C(/C(=O)N2CCN(c3ccc(C)cc3)CC2)c2cc(OC)c(OC)c(OC)c2)cc1N` the value was 29.6%; for `CN(C)/C(N)=N/N=C(\c1ccccc1)c1ccccn1`, 95.8%.
On to `Cc1ccc(-[n+]2c3cc(N)c(C)cc3nc3cc(C)c(Nc4ccccc4)cc32)cc1`, for which the growth was -86.2% (active).
For the compound `O=C(Nc1ccc(NC(=O)c2cc(=O)[nH]c3ccccc23)cc1)Nc1cccc(Cl)c1`, the growth is 64.4%.
For `COc1ccc2c(c1)-c1c(c3cc(OC)ccc3n(CCN(C)C)c1=O)C2=O` the value was 46%; for `CS(=O)c1cccc(-c2ccc3nc(N)n(-c4ccc(C(F)(F)F)cc4)c(=O)c3c2)c1` (stereo unspecified), 84.4%.
For `CN1CCN(c2ccc(C(=O)/C=C/c3ccc(Cl)c(C(F)(F)F)c3)cc2)CC1` the value was 18.4%; for `CCCNC(=S)N/N=C(\C)c1ccccn1`, -26.3% (active); for `O=C(Nc1ccccc1)Nc1nc2ccc([N+](=O)[O-])cc2s1`, -22.6% (active).
In the case of `O=S(=O)(/N=C1C=C/C(=N\S(=O)(=O)c2ccccc2)c2ccccc2\1)c1ccccc1` it was 79.3%; in that of `O=C(Nc1nc2ccc([N+](=O)[O-])cc2s1)Nc1ccccc1Br`, 33.2%.
Consider `CCCN1CCN(c2ccc3nc(-c4ccc5nc(-c6ccc(OCC)c(OCC)c6)[nH]c5c4)[nH]c3c2)CC1`, for which the growth is -77.2% (active).
In the case of `CC/C(Cc1ccccc1)=C(\c1ccc(OCCN2CCCCCC2)cc1)c1ccc(OC(=O)NCc2ccccc2)cc1` it was 53.3%.
Turning to `COc1ccc(C2=C/C(=C\c3ccccc3O)C(=O)N2Cc2ccccc2)cc1`, the growth was 53.7%.
Regarding `C[C@@H](Oc1cc(-c2cnn(C3CC4(CCNCC4)C3)c2)cnc1N)c1c(F)ccc(Cl)c1Cl`, the growth was -53.3% (active).
For `CNCCNc1nc2ccccc2c2c(=O)c3cc(OC)ccc3sc12` the value was 44.7%.
For `COC(=O)C(CC=O)C(=O)C(=O)Nc1cccc(C(F)(F)F)c1` (stereo unspecified) the value was 104%.
